Source: PubChem BioAssay (NCI)
About 79,000 compounds went through this panel and 15% of them were active in at least one assay; those are over-represented in the sample as a whole. No stated cut-off is given here; in the data, active means growth inhibition above about 70%; inactive means the rest. Where a SMILES comes first, the peptide text is derived from it. The star is where a group is joined. Boc = CC(C)(C)OC(=O)*; OBn = c1ccc(CO*)cc1

Tests used:
[1] = NCI Yeast Anticancer Drug Screen. Data for the rad50 strain (AID 155);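 further: 0% = growth of vehicle-only cultures of the same strain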; conditions: S. cerevisiae rad50 strain growth inhibition; at 50.0 µM; hits give high values
Summary of the method: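 A DNA repair-deficient yeast mutant serves as the test organism; compound-induced growth inhibition is calculated against vehicle-treated cells.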

[2] = NCI Yeast Anticancer Drug Screen. Data for the mec2-1 strain (AID 157); conditions: S. cerevisiae mec2-1 strain, at 50.0 µM, hits give high values
Summary of the method: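 Using mec2-1 yeast: add compound, measure growth, express inhibition versus vehicle-treated cultures.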

[3] = NCI Yeast Anticancer Drug Screen. Data for the sgs1 mgt1 strain (AID 161);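 further: 0% = growth of cultures given vehicle only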; conditions: S. cerevisiae sgs1 mgt1 strain, at 50.0 µM, hits give high values
Summary of the method: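 Percent growth inhibition was derived by comparing compound-exposed mutant yeast with vehicle-exposed cultures. The strain carries alterations in DNA damage repair.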

[4] = NCI Yeast Anticancer Drug Screen. Data for the cln2 rad14 strain (AID 165);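 further: 0% = growth equal to vehicle treated cultures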; conditions: S. cerevisiae cln2 rad14 strain, at 50.0 µM, hits give high values
Summary of the method: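 Yeast strain cln2 rad14, bearing defects in cell cycle control and DNA repair, serves as the test system; values reflect growth inhibition compared with vehicle.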

[5] = NCI Yeast Anticancer Drug Screen. Data for the bub3 strain (AID 167); conditions: S. cerevisiae bub3 mutant strain, at 50.0 µM, hits give high values
Summary of the method: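 Inhibition values come from growth of compound-treated mutant yeast normalised to vehicle-treated controls.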

[6] = NCI Yeast Anticancer Drug Screen. Data for the mlh1 rad18 strain (AID 175); conditions: S. cerevisiae mlh1 rad18 strain growth inhibition; at 50.0 µM; hits give high values
Summary of the method: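 Steps: expose repair-defective yeast to compound; measure growth; express inhibition against vehicle-treated controls.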

Measured: growth inhibition

O=C1N=C2SCCCN2C1(c1ccccc1)c1ccccc1
inactive: [1] 4.2% | [2] 21.2% | [3] -3.4% | [4] -7% | [5] 0% | [6] 6.9%

NC(Cc1ccccc1F)C(=O)O (configuration not stated)
inactive: [1] 5.95% | [2] -18.6% | [3] 5.4% | [4] 13.6% | [5] 4.9% | [6] 11.2%

C[N+]1=C(/C=C/c2ccnc3c(O)cccc23)C(C)(C)c2ccccc21
inactive: [1] 10% | [2] 11.2% | [3] 2.45% | [4] -60.4% | [5] -6.4% | [6] 8.65%

CC(O)C1OC(n2cnc3c(=S)nc[nH]c32)C(O)C1O (configuration not stated)
inactive: [1] 7.5% | [2] 15.7% | [3] 0.6% | [4] -98.1% | [5] -4.85% | [6] -13.3%

CC(=O)Nc1c(F)c(F)c(F)c(F)c1F
inactive: [1] 20.1% | [2] 2.2% | [3] -11.7% | [4] -35% | [5] 14.3% | [6] -13.1%

CCOC(=O)C1CCCc2sc(N)c(C#N)c21 (configuration not stated)
inactive: [1] 1.15% | [2] -13.8% | [3] 4.2% | [4] -28.4% | [5] 3.15% | [6] 0.95%

c1ccc2c[n+](CCCC[n+]3ccc4ccccc4c3)ccc2c1
inactive: [1] 46.5% | [2] 17.1% | [3] 22.4% | [4] 12.4% | [5] 41.8% | [6] 44.8%

CCC(Br)C(=O)Nc1ccccc1C (configuration not stated)
inactive: [1] 27% | [2] 3.25% | [3] 6.75% | [4] -14.2% | [5] 20.6% | [6] 0.4%

CC(=O)NC(Cc1ccccc1)C(=O)Nc1ccccc1C (configuration not stated)
inactive: [1] 9.1% | [2] -18.3% | [3] 14.8% | [4] 10.6% | [5] 7.75% | [6] 7.35%

Cc1cccc(OCCCCCl)c1
inactive: [1] -18% | [2] -9.7% | [3] -8.25% | [4] 10.4% | [5] -20.6% | [6] -9.3%

CCCN(CCC)C1=Nc2ccccc2-n2cnnc2C1
inactive: [1] -22.4% | [2] 3.45% | [3] -25.6% | [4] 3.1% | [5] -2.25% | [6] -11.4%

Clc1ccc2noc(-c3ccccc3)c2c1
inactive: [1] 22.6% | [2] 3.05% | [3] 4% | [4] 0.85% | [5] 0.7% | [6] 23.6%

CCC(C)OC(=O)/C=C/c1ccccc1 (configuration not stated)
inactive: [1] 1.35% | [2] 3.15% | [3] -1.8% | [4] -0.25% | [5] -10.2% | [6] -10.6%

O=C(N/N=C/c1ccc(O)cc1)c1ccccc1NC(=O)C1CC1
inactive: [1] 3.25% | [2] 23.7% | [3] 18.9% | [4] 2.55% | [5] -0.85% | [6] -21.1%

CCOC(=O)CC1(C)SCCN1C(N)=O (configuration not stated)
inactive: [1] 2.25% | [2] 4.35% | [3] -5.85% | [4] -26.3% | [5] 4% | [6] -10.2%

Nc1cccc(OCC2CCCN3CCCCC23)c1 (configuration not stated)
inactive: [1] 20% | [2] -17.9% | [3] 4.9% | [4] 2.45% | [5] 6.05% | [6] -64.8%

N#Cc1c2ccccc2cc2c1ccc1ccccc12
inactive: [1] 6.95% | [2] 17.1% | [3] 15.8% | [4] -4.45% | [5] 11.9% | [6] 17.1%

O=C1CCCCC1CN1CCCC1 (configuration not stated)
inactive: [1] -10.4% | [2] -12% | [3] -33.6% | [4] 21.4% | [5] -42.5% | [6] -22.6%

Nc1cc(Cl)c2c(c1)C(=O)c1ccccc1-2
inactive: [1] -2.45% | [2] 0.7% | [3] -3.95% | [4] -5.3% | [5] -5.3% | [6] -5.4%

O=C(C1=Cc2ccccc2OC1)N1CCN(c2ccccc2Cl)CC1
inactive: [1] 12.3% | [2] 20.2% | [3] 34.6% | [4] 24.4% | [5] 38% | [6] 40.1%

O=C(C(c1ccccc1)c1ccccc1)N(CCO)c1ccccc1
inactive: [1] -12% | [2] -28.6% | [3] -4.2% | [4] -9.5% | [5] -4.6% | [6] -0.65%

CCCC(CCC)C(=O)[O-].CCCC(CCC)C(=O)[O-].CCCC(CCC)C(=O)[O-].CCCC(CCC)C(=O)[O-].[Cu+2].[Cu+2]
inactive: [1] 1.4% | [2] 13.4% | [3] -2.8% | [4] 19.9% | [5] 20% | [6] 14.2%

C=C1CC(C)(COc2ccc3c(C)cc(=O)oc3c2)OC1=O (configuration not stated)
inactive: [1] 52.9% | [2] 46.1% | [3] 47.8% | [4] 48.5% | [5] 20.4% | [6] 54.5%

CCN(CC)CCC(=O)N1C/C(=C/c2ccccc2)C(=O)/C(=C\c2ccccc2)C1
inactive: [1] 47.4% | [2] 37.9% | [3] 12.8% | [4] 30.6% | [5] 13.2% | [6] 2.7%

Cc1cc2nc3c(C(OC4OC(CO)C(O)C(O)C4O)C(O)CO)nn(-c4ccccc4)c3nc2cc1C (configuration not stated)
inactive: [1] -23% | [2] -13.8% | [3] -35.1% | [4] 0.25% | [5] -26.9% | [6] 0.75%

O=[N+]([O-])c1ccc(Sc2ccc([N+](=O)[O-])cc2)cc1
inactive: [1] 2.35% | [2] 1.45% | [3] 8% | [4] 22.6% | [5] -0.1% | [6] 11.3%

CC(C)Nc1nc(N)nc(N)n1
inactive: [1] -11.1% | [2] -17.6% | [3] 2% | [4] -20.1% | [5] -17.6% | [6] -5.2%

CC(C)CC(NC(=O)OC(C)(C)C)C(=O)NC(CCC(=O)OCc1ccccc1)C(N)=O (stereo not drawn) (Boc-Leu-Glu(OBn)-NH2; configuration not given here)
inactive: [1] 19.1% | [2] -8.9% | [3] 8.65% | [4] 19.9% | [5] 24.4% | [6] 4.65%

COC(=O)C1OC1(C)c1ccccc1 (configuration not stated)
inactive: [1] 2.3% | [2] 4.6% | [3] -0.25% | [4] -0.35% | [5] -1.95% | [6] -2.55%

CCOC(CSc1cc(C)c2ccccc2n1)OCC
inactive: [1] 14.1% | [2] -0.05% | [3] -11.2% | [4] 3.35% | [5] 0.2% | [6] -15.2%

Nc1ccc(S(=O)(=O)N/N=C/c2ccc(O)cc2)cc1
inactive: [1] 4.35% | [2] -21.4% | [3] 4.7% | [4] -22.1% | [5] 5.1% | [6] -11.3%

O=C1c2c(nc3ccccc3c2-c2ccccc2)CN1Nc1ccccn1
inactive: [1] -2.5% | [2] -4.1% | [3] 6.8% | [4] 12.8% | [5] -5.7% | [6] -33.9%

CN(CCSSCCN(C)/N=C/c1ccccc1)/N=C/c1ccccc1
inactive: [1] -30.6% | [2] -10% | [3] -26.7% | [4] -27.6% | [5] -10.7% | [6] -17.1%

CC(C)OCN1COCN=C1NC#N
inactive: [1] 38.2% | [2] 12.2% | [3] 23.1% | [4] 28.7% | [5] -10.4% | [6] 33%

CC(NC(=O)C(C)NC(=O)C(N)CCP(C)(=O)O)C(=O)O (configuration not stated)
inactive: [1] -20.6% | [2] -15% | [3] -15.2% | [4] -8.2% | [5] -12.2% | [6] -9.2%

Nc1ccn([C@H]2CO[C@@H](CO)O2)c(=O)n1
inactive: [1] -53% | [2] -46.4% | [3] -18.7% | [4] 0.75% | [5] -14.7% | [6] -22.2%

NC(CO)C(O)c1ccc([N+](=O)[O-])cc1 (configuration not stated)
inactive: [1] -14.6% | [2] -33.2% | [3] -3.3% | [4] -7.25% | [5] -12.2% | [6] -13.7%

Cc1nc2cncnc2n(CCN2CCOCC2)c1=O
inactive: [1] 15.1% | [2] 16.2% | [3] 23.2% | [4] -2.35% | [5] -2.45% | [6] 20.4%

COc1nc2nccc-2c2occn12
inactive: [1] -29.4% | [2] -11.2% | [3] -16.8% | [4] -27.5% | [5] -9.6% | [6] -29.1%

CCOC(=O)c1cc2cc(C)cc(C(=O)c3ccc([N+](=O)[O-])cc3)c2[nH]1
inactive: [1] 15.1% | [2] 25.4% | [3] 30.6% | [4] 4.15% | [5] -0.55% | [6] -16.3%

O=C(O)CCCCC(=O)c1cc(O)ccc1O
inactive: [1] 15.3% | [2] 10.1% | [3] 2.55% | [4] -53.3% | [5] -15.3% | [6] -3.45%

CC1CCCCC12COC(O)CO2 (configuration not stated)
inactive: [1] -22.5% | [2] -23.4% | [3] -19.1% | [4] -11.7% | [5] -24.1% | [6] -31.9%
